Where “and” joins values, the source holds several entries; their conditions need not be identical. Equal entries are not always repeated. Records with an inconclusive call do not appear. The source holds several records for some structures; these can differ, active in one and inactive in another. Calls of active or inactive are those of the source. The call rests on the fitted dose curve; in most records, active means well fitted curve in the direction sought with a large enough effect; inconclusive means small, poorly fitted or top-dose-only effect, or another doubt; inactive means no such curve, though single readings can be large; an effect the other way counts as inactive or inconclusive.
How the values were obtained:
[1] = target: Cytochrome P450 3A7 (Homo sapiens) (UniProt P24462); test: Cytochrome P450 family 3 subfamily A member 7 (CYP3A7) small molecule antagonists: luciferase biochemical qHTS assay (AID 1963596); details: P450-Glo CYP3A7 enzyme luminescence, 1 h; series mostly up to 57.4 µM; further: nearly all actives have a fitted effect of over 40% in size
Method in brief: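 Enzyme-substrate mix + cpd (DMSO), 10 min RT; + NADPH regen system, 1 h RT; + luciferin detection reagent, 20 min RT; luminescence read. Proluciferin substrate, P450-Glo format, 1536-well qHTS.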

[2] = Viability qHTS for spleen associated tyrosine kinase inhibitor (SYKi) naive MV4-11 cells (AID 1963823); details: MV4-11 AML viability, CellTiter-Glo luminescence, 72 h; series mostly up to 45 µM; further: nearly all actives have a fitted effect of over 40% in size
Method in brief: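 Seeding of 500 SYKi-naive MV4-11 cells per well onto pre-dispensed compounds preceded a 72 hr incubation at 37 C. Luminescent CellTiter-Glo signal, read after 10 min at room temperature, reflected viable cells.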

[3] = Viability qHTS for spleen associated tyrosine kinase inhibitor (SYKi) drug resistant MV4-11 cells (AID 1963824); details: SYKi-resistant MV4-11 viability, CellTiter-Glo, 72 h; series mostly up to 45 µM; further: nearly all actives have a fitted effect of over 35% in size
Method in brief: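 SYK-inhibitor-resistant MV4-11 AML cells were seeded at 500 per well onto compound and cultured 72 hours (37 °C, 5% CO2). CellTiter-Glo was then added, and after 10 min at room temperature, luminescence gave viability.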

[4] = Quantitative highthroughput screen to assess conditional lethalithy of P12 Ichikawa cells grown in Human Plasma-Like Medium with dialyzed fetal bovine serum (HPLM+ds) (AID 1963879); details: ATP luminescence, 48 h; Potency: viability; series mostly up to 45.8 µM; further: nearly all actives have a fitted effect of over 35% in size
Method in brief: (§1)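 Each medium arm—HPLM with 10% dialyzed FBS, or RPMI1640 with 5 mM glucose and 10% untreated or dialyzed FBS—was screened against an 11-point, 3-fold compound titration for 48 h at 37 °C, with CellTiter-Glo luminescence as endpoint.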

[5] = Quantitative highthroughput screen to assess conditional lethalithy of SEM cells grown in RPMI1640 with unreated serum (RPMI+s) (AID 1963883); details: SEM B-ALL cells, CellTiter-Glo viability, 48 h; series mostly up to 45.8 µM; further: nearly all actives have a fitted effect of over 35% in size;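 on Viability: 100% = DMSO wells and 0% = empty wells without cells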
Method in brief: as §1

[6] = Cellular viability qHTS for adrenocortical cancer (ACC) cell line NCI-H295R (AID 1963990); details: CellTiter-Glo ATP luminescence, 48 h; series mostly up to 46.1 µM; further: nearly all actives have a fitted effect of over 60% in size
Method in brief: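 Adrenocortical carcinoma cells, suspended at 300 000 cells/mL in serum-free DMEM plus ITS, rested overnight before pin transfer of compound. After two days' incubation, ATP-dependent luminescence was recorded and curve-fitted.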

[7] = Quantitative highthroughput screen to assess conditional lethalithy of NOMO1 cells grown in RPMI1640 with untreated serum (RPMI+s) (AID 1963876); details: NOMO1 AML cells in RPMI+serum, CellTiter-Glo viability, 48 h; series mostly up to 45.8 µM; further: nearly all actives have a fitted effect of over 35% in size;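 on Viability: 100% = DMSO wells and 0% = empty wells without cells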
Method in brief: as §1

[8] = Quantitative highthroughput screen to assess conditional lethalithy of NOMO1 cells grown in RPMI1640 with dialyzed fetal bovine serum (RPMI+ds) (AID 1963877); details: NOMO1 in RPMI+dialyzed FBS viability, ATP luminescence, 48 h; series mostly up to 45.8 µM; further: nearly all actives have a fitted effect of over 30% in size;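 on Viability: 100% = DMSO control wells and 0% = empty wells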
Method in brief: as §1

[9] = Quantitative highthroughput screen to assess conditional lethalithy of NOMO1 cells grown in Human Plasma-Like Medium with dialyzed fetal bovine serum (HPLM+ds) (AID 1963878); details: NOMO1 AML cells in HPLM+ds, CellTiter-Glo viability, 48 h; series mostly up to 45.8 µM; further: nearly all actives have a fitted effect of over 35% in size;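 on Viability: 100% = DMSO wells and 0% = empty wells on each plate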
Method in brief: as §1

[10] = Quantitative highthroughput screen to assess conditional lethalithy of P12 Ichikawa cells grown in RPMI1640 with dialyzed fetal bovine serum (RPMI+ds) (AID 1963880); details: ATP luminescence, 48 h; Potency: P12-Ichikawa viability; series mostly up to 45.8 µM; further: nearly all actives have a fitted effect of over 35% in size;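 on Viability: 100% = DMSO wells and 0% = empty wells on each plate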
Method in brief: as §1

[11] = Quantitative highthroughput screen to assess conditional lethalithy of P12 Ichikawa cells grown in RPMI1640 with untreated serum (RPMI+s) (AID 1963881); details: ATP luminescence, 48 h; Potency: viability; series mostly up to 45.8 µM; further: nearly all actives have a fitted effect of over 35% in size;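 on Viability: 100% = DMSO wells and 0% = empty wells without cells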
Method in brief: as §1

[12] = Quantitative highthroughput screen to assess conditional lethalithy of SEM cells grown in Human Plasma-Like Medium with dialyzed fetal bovine serum (HPLM+ds) (AID 1963882); details: SEM B-ALL cells in HPLM+ds, CellTiter-Glo viability, 48 h; series mostly up to 45.8 µM; further: nearly all actives have a fitted effect of over 35% in size
Method in brief: as §1

[13] = Cellular viability qHTS for adrenocortical cancer (ACC) cell line SW-13 (AID 1963989); details: SW-13 ACC cells viability, CellTiter-Glo, 48 h; activity (max response): stronger effect = lower value; further: nearly all actives have a fitted effect of over 65% in size;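 on activity (max response): cells grown in serum-free medium with ITS supplement; on the % scale 0 is the no-effect control and ±100 the full control effect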
Method in brief: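 IC50 and maximal-response values come from four-parameter logistic fits of titration data. SW-13 cells in serum-free medium received compounds (up to 46 uM final) for 48 h before CellTiter-Glo luminescence.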

[14] = Quantitative highthroughput screen to assess conditional lethalithy of SEM cells grown in RPMI1640 with dialyzed fetal bovine serum (RPMI+ds) (AID 1963884); details: SEM B-ALL cells, RPMI+dialyzed FBS, CellTiter-Glo viability, 48 h; series mostly up to 45.8 µM; further: nearly all actives have a fitted effect of over 35% in size;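 on Viability: 100% = DMSO control wells and 0% = empty wells without cells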
Method in brief: as §1
Potency means the concentration at half of the fitted maximal effect.

Sequence of Cytochrome P450 3A7 (Homo sapiens) (P24462 whole entry, looked up): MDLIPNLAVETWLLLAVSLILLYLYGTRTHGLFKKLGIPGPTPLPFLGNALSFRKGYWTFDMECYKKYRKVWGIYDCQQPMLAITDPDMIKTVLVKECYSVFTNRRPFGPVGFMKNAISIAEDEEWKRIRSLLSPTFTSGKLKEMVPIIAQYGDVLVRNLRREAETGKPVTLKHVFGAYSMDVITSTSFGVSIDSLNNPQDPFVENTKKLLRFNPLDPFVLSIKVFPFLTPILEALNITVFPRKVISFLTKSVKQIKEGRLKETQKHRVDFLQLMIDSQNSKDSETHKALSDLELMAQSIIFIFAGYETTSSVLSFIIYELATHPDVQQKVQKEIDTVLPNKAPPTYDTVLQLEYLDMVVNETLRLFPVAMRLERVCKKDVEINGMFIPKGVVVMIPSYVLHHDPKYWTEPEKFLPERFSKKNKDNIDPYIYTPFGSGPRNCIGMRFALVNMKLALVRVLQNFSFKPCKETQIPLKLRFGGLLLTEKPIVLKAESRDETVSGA

Compound | Potency [1] | Potency [2] | Potency [3] | Potency [4] | Potency [5] | Potency [6] | Potency [7] | Potency [8] | Potency [9] | Potency [10] | Potency [11] | Potency [12] | activity (max response) [13] | Potency [14] | Potency [13]
COc1c(OCCCN2CCOCC2)ccc2c3n(c(=NC(=O)c4cnc(N)nc4)nc12)CCN3 | inactive | 47.3 nM (active) and 53.9 nM (active) | 37.6 nM (active) and 241 nM (active) | 182 nM (active) | 2040 nM (active) | 237 nM (active) | – | – | – | – | – | – | – | – | –
Cc1nc2ccc(CN(C)c3ccc(C(=O)N[C@@H](CCC(=O)O)C(=O)O)s3)cc2c(=O)[nH]1 | inactive | 6.6 nM (active) | 7.4 nM (active) | – | inactive | inactive | 418 nM (active) | – | – | – | – | – | – | – | –
C[C@H]1c2cccc(O)c2C(O)=C2C(=O)[C@]3(O)C(O)=C(C(N)=O)C(=O)[C@@H](N(C)C)[C@@H]3[C@@H](O)[C@@H]21 | inactive | inactive and 16.6 µM (active) | 14800 nM (active) | inactive | inactive | – | – | inactive | inactive | 16600 nM (active) | 18700 nM (active) | inactive | -2.36% (inactive) and -5.39% (inactive) | – | –
Nc1nc2c(ncn2COCCO)c(=O)[nH]1 | inactive | inactive | inactive | inactive | – | inactive | inactive | – | – | inactive | inactive | – | 1.46% (inactive) and 4.77% (inactive) | – | –
CCCOc1ccc2nc(NC(=O)OC)[nH]c2c1 | inactive | 263 nM (active) | 184 nM (active) and 332 nM (active) | 41.8 nM (active) | 14.8 nM (active) | 355 nM (active) | – | – | – | – | 41.8 nM (active) | – | – | 20.9 nM (active) | 0.251 µM (active)
CC(C)(C)NCC(O)c1ccc(O)c(CO)c1 (centres undefined) | inactive | inactive | inactive | – | inactive | inactive | – | – | – | – | 4180 nM (active) | inactive | 0.289% (inactive) and -0.385% (inactive) | inactive | –
c1ccc2c(-c3cnn4cc(-c5ccc(N6CCNCC6)cc5)cnc34)ccnc2c1 | inactive | 525 nM (active) | 833 nM (active) | – | 5260 nM (active) | 3160 nM (active) | – | – | – | – | – | 2640 nM (active) | – | – | 3.98 µM (active)
COC(=O)Nc1nc2ccc(C(=O)c3ccccc3)cc2[nH]1 | inactive | 332 nM (active) | 596 nM (active) and 372 nM (active) | 1050 nM (active) | – | 103 nM (active) and 141 nM (active) | 3320 nM (active) | – | – | 1870 nM (active) | 332 nM (active) | – | – | – | 130 nM (active) and 316 nM (active)
COc1cc2c(Nc3ccc(Cl)c(Cl)c3F)ncnc2cc1OCC1C[C@@H]2CN(C)C[C@@H]2C1 (some centres undefined) | inactive | 1860 nM (active) | 2.31 µM (active) and 2.95 µM (active) | 20900 nM (active) | 20900 nM (active) | 7.94 µM (active) and 8.91 µM (active) | – | 23400 nM (active) | 13200 nM (active) | 23400 nM (active) | – | 14800 nM (active) | – | 20900 nM (active) | 2 µM (active)
Cc1[nH]c(=O)c(C#N)cc1-c1ccncc1 | inactive | inactive | inactive | – | inactive | inactive | – | – | inactive | – | – | inactive | 14.7% (inactive) and 1.4% (inactive) and -7.07% (inactive) | inactive | –
CC(C)NCC(O)COc1ccc(CCOCC2CC2)cc1 (centres undefined) | inactive | inactive | inactive | inactive | inactive | inactive | – | – | 16600 nM (active) | inactive | inactive | inactive | -8.57% (inactive) | inactive | –
C=CCn1c(=O)c2cnc(Nc3ccc(N4CCN(C)CC4)cc3)nc2n1-c1cccc(C(C)(C)O)n1 | 10000 nM (active) | 525 nM (active) | 259 nM (active) and 372 nM (active) | 1050 nM (active) | 418 nM (active) | 1000 nM (active) | 1050 nM (active) | – | – | 1870 nM (active) | 2640 nM (active) | 235 nM (active) | – | 148 nM (active) | –
COc1cc2c(Oc3ccc4[nH]c(C)cc4c3F)ncnc2cc1OCCCN1CCCC1 | inactive | 13 µM (active) and 3.32 µM (active) | 5.8 µM (active) and 2.63 µM (active) | – | 4180 nM (active) | 22400 nM (active) | – | – | – | – | – | 9350 nM (active) | – | 5260 nM (active) | 25.1 µM (active)
CN1C(C(=O)Nc2ccccn2)=C(O)c2sccc2S1(=O)=O | inactive | 750 nM (active) and inactive | inactive | inactive | inactive | inactive | – | – | – | inactive | inactive | inactive | 0.0862% (inactive) and -19.6% (inactive) | – | –
CCn1cc(C(=O)O)c(=O)c2ccc(C)nc21 | inactive | inactive | inactive | inactive | – | inactive | – | inactive | – | inactive | inactive | inactive | 13.9% (inactive) | 5900 nM (active) | –
O=C(Cc1ccc(-c2ccc(OCCN3CCOCC3)cc2)cn1)NCc1ccccc1 | inactive | 231 nM (active) and 93.4 nM (active) | 206 nM (active) and 105 nM (active) | – | 26.4 nM (active) | 178 nM (active) | – | – | – | 37.2 nM (active) | 37.2 nM (active) | 26.4 nM (active) | – | 29.6 nM (active) | 0.199 µM (active)
Nc1ccn([C@H]2CC[C@@H](CO)O2)c(=O)n1 | inactive | inactive | inactive | – | – | inactive | – | – | 23500 nM (active) | – | – | – | 0.291% (inactive) | 7430 nM (active) | –
CCN1CCN(c2cc3c(cc2F)c(=O)c(C(=O)O)cn3C2CC2)CC1 | inactive | inactive | inactive | – | – | – | – | – | – | – | – | – | 2.41% (inactive) | – | –
CNC(=O)c1c(I)c(NC(C)=O)c(I)c(C(=O)O)c1I | inactive | inactive | inactive | – | – | – | – | – | – | – | – | – | 10% (inactive) | – | –

From PubChem BioAssay (NCATS)
